Values without a mark were called inactive. Inconclusive results are not listed. Activity calls are given as the source filed them. Calls follow the shape of the dose curve; as a rule, active = well fitted curve in the direction sought with a large enough effect; inconclusive = small, poorly fitted or top-dose-only effect, or another doubt; inactive = no such curve, though single readings can be large; an effect the other way counts as inactive or inconclusive.
Potency is read from the fitted curve at half-maximal effect.

The first assay addresses Luciferin 4-monooxygenase (Photinus pyralis) (UniProt P08659). Briefly: Primary firefly luciferase (FLuc) qHTS assay for identification of artifact compounds. (AID 1845220). Also: nearly all actives have a fitted effect of over 60% in size.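 As to activity change, negative = inhibition: plate controls were DMSO vehicle for no effect and no enzyme for full effect.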 The conditions noted are these: purified firefly luciferase, luminescence, 5 min; series mostly up to 54.1 µM; activity change, negative = inhibition: at the top concentration. In short, it runs like this: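 Reaction readout was CCD-imaged luminescence, taken 5 min after adding 10 nM purified firefly enzyme to compound-treated wells holding 10 uM luciferin and ATP in pH 7.6 buffer.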
For orientation: Quantitative high-throughput screening tests each substance at several concentrations.
`C=C1C(=O)O[C@@H]2CC(C)=C([C@@H](C)CCCO)[C@@H](OC(=O)C(C)C)[C@H]12`: the outcome was inactive.
Take `Oc1ccc(Nc2nc(-c3ccc(Cl)cc3)cs2)cc1`: the Potency is 4.78 µM (active).
Take `Nc1ncnc2c1ncn2[C@@H]1O[C@H](CO)C[C@H]1O`: the “activity change, negative = inhibition” value is -11%.
With `OCC(Cc1ccccc1)Nc1nc(Oc2ccc3c(c2)CCC3)nc2c1ncn2Cc1ccc(-c2ccccc2)cc1` (centres undefined), the compound was called inactive.
On to `Cc1cc2nc(NCCCO)n(CC(=O)c3cc(C(C)(C)C)c(O)c(C(C)(C)C)c3)c2cc1C`, for which the “activity change, negative = inhibition” value is -2.52%.
The same measure, in the same setting: then `CC1(C)CC23[C@@H]4CC(=O)[C@@H]2COC(=O)[C@@H]3CC[C@H]41`, with 2.4%; and `CC[C@H](CO)Nc1nc(Nc2cccc(-c3ccccn3)c2)c2ncn(C(C)C)c2n1`, with -13.6%; and `Cc1ccccc1C(=O)Nc1ccc(C(=O)N2CCC[C@@H](O)c3cc(Cl)ccc32)c(C)c1`, with 0.749%.
On to `CCCCn1c(-c2ccccc2)nc(-c2ccccc2)c1CN(Cc1ccc2c(c1)OCO2)Cc1ccc2c(c1)OCO2`, for which the result was inactive.
For the compound `CCOC(=O)c1cccc(CNc2ccc(N(C)C(=O)Nc3ccccc3)cc2)c1`, the “activity change, negative = inhibition” value was -4.81%.
On to `CC1CCN(C(c2ccc(F)cc2)c2ccc(C(C)C(=O)O)cc2-c2ccc(C(F)(F)F)cc2)CC1` (centres undefined), for which the “activity change, negative = inhibition” value was 3.62%.
For the compound `O=C(NC(NC(=S)Nc1ccc(F)c([N+](=O)[O-])c1)C(Cl)(Cl)Cl)C(c1ccccc1)c1ccccc1` (centres undefined), the “outcome” value was “inactive [at 25.7 µM]”.
On the same count and under the same terms, next, `OCC(CO)(CO)NCC(O)Cn1c2ccc(Cl)cc2c2cc(Cl)ccc21` (centres undefined): “inactive”.
For `COCCOCCOc1ccc(C2=N[C@@](C)(C(=O)O)CS2)c(O)c1`, the “activity change, negative = inhibition” value is 3.7%.
For `C=C(C)C(=O)O[C@H]1[C@H]2C(=C)C(=O)O[C@@H]2C[C@@H](C)/C=C\C(=O)[C@](C)(O)[C@@H]1OC(C)=O`, the “outcome” value is “inactive [at 25.7 µM]”.
Same read-out and setting: then `COc1cc(N2CCOCC2)ccc1Nc1ncc(F)c(Nc2ccccc2NS(C)(=O)=O)n1`, with “inactive”.
Take `CC(=O)C1=C(O)C2c3c[nH]c4cccc(c34)CC2C(C)(C)N(C)C1=O` (centres undefined): the “activity change, negative = inhibition” value was 4.1%.
On the same count and under the same terms, then `CC(C)N(CCCNC(=O)Nc1ccc(C(C)(C)C)cc1)C[C@H]1O[C@@H](n2cc(Br)c3c(N)ncnc32)[C@H](O)[C@@H]1O`, with -7.62%.
`O=C(c1ccc(F)c(F)c1Nc1ccc(I)cc1F)N1CC(O)(C2CCCCN2)C1` (centres undefined): the compound was called inactive.
The same measure, in the same setting: next, `O=[N+]([O-])c1ccc(-[n+]2nc(-c3ccccc3)nn2-c2ccc(I)cc2)cc1`: “inactive”.
Turning to `CC(=O)N[C@@H](CC(=O)O)C(=O)N[C@@H](CCC(=O)O)C(=O)N[C@H](C(=O)N[C@@H](CC(=O)O)C(=O)Nc1ccc2c(C)cc(=O)oc2c1)C(C)C`, the “activity change, negative = inhibition” value is -18.8%.
In the case of `CC1CCCC(SCC(O)C(=O)O)CC(=O)c2c(O)cc(O)cc2CC(=O)O1` (centres undefined), the “outcome” value was “inactive [at 25.7 µM]”.
With `COc1ccccc1NC(=O)Nc1ccc2ccccc2c1`, the Potency was 8.49 µM (active).
With `CN1CCN(C(=O)c2ccc(Nc3nccc(-c4cccs4)n3)cc2Cl)CC1`, the “activity change, negative = inhibition” value is 0.842%.
On the same count and under the same terms, next, `Cn1cc(-c2cnc3ccc4ccc(CS(=O)(=O)NCc5ccccn5)cc4c(=O)c3c2)cn1`: -12.1%; `C=C1[C@@H](C2=CC(=O)OC2)CC[C@@]2(O)[C@@H]1CC1[C@H]2CC[C@@H]2C[C@@H](O[C@H]3O[C@@H](C)[C@@H](O[C@@H]4O[C@H](CO[C@@H]5O[C@H](CO)[C@@H](O)[C@H](O)[C@H]5O)[C@@H](O)[C@H](O)[C@H]4O)[C@H](OC)[C@H]3O)CC[C@]12C` (some centres undefined): 0.528% [at 11.6 µM].
On to `C=C(C)[C@@H]1CC[C@]2(C(=O)O)CC[C@]3(C)C(CCC4[C@@]5(C)C[C@@H](O)[C@H](O)C(C)(C)C5CC[C@]43C)C12` (some centres undefined), for which the “activity change, negative = inhibition” value was 4.1% [at 25.7 µM].
Same read-out and setting: then `CCN(CCCOc1ccc2c(Nc3cc(CC(=O)Nc4cccc(F)c4)[nH]n3)ncnc2c1)CCOP(=O)(O)O`, with -2.26%; and `CCS(=O)(=O)N(Cc1cccnc1)c1cccc(-c2ccc(C#N)cc2)c1`, with -1.87%.
For the compound `CC(C)CCC[C@@H](C)[C@H]1CC[C@H]2[C@@H]3CC=C4C[C@@H](OC(=O)NCCN(C)C)CC[C@]4(C)[C@H]3CC[C@]12C`, the call was inactive.
For the compound `O=C(NNc1ccccc1)c1ccncc1`, the “activity change, negative = inhibition” value is 2.29%.
Regarding `C=C1[C@@H](C)[C@H]2[C@H](Cc3c[nH]c4ccccc34)NC(=O)[C@]23C(=O)/C=C/C(=O)[C@H](O)/C(C)=C\[C@@H](C)C/C=C/[C@H]3[C@@H]1O`, the “activity change, negative = inhibition” value is 1% [at 25.7 µM].
The same measure, in the same setting: next, `CC(C)(C)c1ccc(CNC(=S)NCc2ccc(NS(C)(=O)=O)c(F)c2)cc1`: -24.9%.
As for `CNCc1ccc(C)c(NC(=O)c2ccc(Nc3nc(-c4ccccc4)c4ccccc4n3)cc2)c1`, the outcome was inactive.
Still for that read-out and setting: next, `CC1CCC(n2c3cnccc3c3cnc(Nc4ccc5c(n4)CCN(C(=O)CO)C5)nc32)CC1` (centres undefined): “inactive”.
As for `C=CC(=O)Nc1cc(Nc2nccc(-c3cn(C)c4ccccc34)n2)c(OC)cc1N(C)CCN(C)C`, the “activity change, negative = inhibition” value was 2.46%.
Consider `COc1cc2ncnc(Nc3ccc(Oc4ccccc4)cc3)c2cc1OC`, for which the compound was called inactive.

Tested on in a further assay: not listed separately
The assay can be described thus: Primary fluorescence-based thiol-reactive (MSTI) qHTS assay for identification of artifact compounds. (AID 1845221). Also: nearly all actives have a fitted effect of over 65% in size.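 As to activity change, negative = thiol reactive: thiol-reactive compounds lower the probe fluorescence signal.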 The settings on record: MSTI thiol-reactivity probe, 1 h; series mostly up to 53.8 µM; activity change, negative = thiol reactive: at the top concentration. An outline of the steps:
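In PBS pH 7.4 with 2% DMSO, each compound met 4 uM MSTI for one hour at ambient temperature, shielded from light, before fluorescence detection.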
For the compound `C=C1C(=O)O[C@@H]2CC(C)=C([C@@H](C)CCCO)[C@@H](OC(=O)C(C)C)[C@H]12`, the Potency is 14.7 µM (active).
On the same count and under the same terms, next, `Oc1ccc(Nc2nc(-c3ccc(Cl)cc3)cs2)cc1`: 1.5 µM (active).
On to `CC1(C)CC23[C@@H]4CC(=O)[C@@H]2COC(=O)[C@@H]3CC[C@H]41`, for which the “activity change, negative = thiol reactive” value is 8.98%.
Still for that read-out and setting: next, `CC[C@H](CO)Nc1nc(Nc2cccc(-c3ccccn3)c2)c2ncn(C(C)C)c2n1`: -6.51%; `Cc1ccccc1C(=O)Nc1ccc(C(=O)N2CCC[C@@H](O)c3cc(Cl)ccc32)c(C)c1`: 38.4%; `CC1CCN(C(c2ccc(F)cc2)c2ccc(C(C)C(=O)O)cc2-c2ccc(C(F)(F)F)cc2)CC1` (centres undefined): 88%.
Consider `COc1ccc(CNC(=O)Nc2ncc([N+](=O)[O-])s2)cc1`, for which the Potency is 2.67 µM (active).
On to `OCC(CO)(CO)NCC(O)Cn1c2ccc(Cl)cc2c2cc(Cl)ccc21` (centres undefined), for which the “activity change, negative = thiol reactive” value was 379%.
`COCCOCCOc1ccc(C2=N[C@@](C)(C(=O)O)CS2)c(O)c1`: the Potency is 0.377 µM (active).
Same read-out and setting: then `COc1cc(N2CCOCC2)ccc1Nc1ncc(F)c(Nc2ccccc2NS(C)(=O)=O)n1`, with 2.38 µM (active).
The same measure, in the same setting: then `CC(=O)C1=C(O)C2c3c[nH]c4cccc(c34)CC2C(C)(C)N(C)C1=O` (centres undefined), with 3.36 µM (active).
Regarding `CC(C)N(CCCNC(=O)Nc1ccc(C(C)(C)C)cc1)C[C@H]1O[C@@H](n2cc(Br)c3c(N)ncnc32)[C@H](O)[C@@H]1O`, the “activity change, negative = thiol reactive” value is 5.97%.
On to `O=C(c1ccc(F)c(F)c1Nc1ccc(I)cc1F)N1CC(O)(C2CCCCN2)C1` (centres undefined), for which the “activity change, negative = thiol reactive” value is 298%.
With `O=[N+]([O-])c1ccc(-[n+]2nc(-c3ccccc3)nn2-c2ccc(I)cc2)cc1`, the Potency was 10.6 µM (active).
On to `COc1ccccc1NC(=O)Nc1ccc2ccccc2c1`, for which the “activity change, negative = thiol reactive” value is 195%.
The same measure, in the same setting: then `CN1CCN(C(=O)c2ccc(Nc3nccc(-c4cccs4)n3)cc2Cl)CC1`, with 91.5%; and `Cn1cc(-c2cnc3ccc4ccc(CS(=O)(=O)NCc5ccccn5)cc4c(=O)c3c2)cn1`, with 123%; and `C=C(C)[C@@H]1CC[C@]2(C(=O)O)CC[C@]3(C)C(CCC4[C@@]5(C)C[C@@H](O)[C@H](O)C(C)(C)C5CC[C@]43C)C12` (some centres undefined), with -12.2% [at 25.6 µM].
Still for that read-out and setting: then `CCN(CCCOc1ccc2c(Nc3cc(CC(=O)Nc4cccc(F)c4)[nH]n3)ncnc2c1)CCOP(=O)(O)O`, with 145%.
On the same count and under the same terms, next, `CCS(=O)(=O)N(Cc1cccnc1)c1cccc(-c2ccc(C#N)cc2)c1`: 127%; `CC(C)CCC[C@@H](C)[C@H]1CC[C@H]2[C@@H]3CC=C4C[C@@H](OC(=O)NCCN(C)C)CC[C@]4(C)[C@H]3CC[C@]12C`: -18.9%.
As for `O=C(NNc1ccccc1)c1ccncc1`, the “activity change, negative = thiol reactive” value was -15.2%.
On the same count and under the same terms, then `C=C1[C@@H](C)[C@H]2[C@H](Cc3c[nH]c4ccccc34)NC(=O)[C@]23C(=O)/C=C/C(=O)[C@H](O)/C(C)=C\[C@@H](C)C/C=C/[C@H]3[C@@H]1O`, with -0.267% [at 25.6 µM]; and `CC(C)(C)c1ccc(CNC(=S)NCc2ccc(NS(C)(=O)=O)c(F)c2)cc1`, with 137%; and `CNCc1ccc(C)c(NC(=O)c2ccc(Nc3nc(-c4ccccc4)c4ccccc4n3)cc2)c1`, with 12.2%.
As for `CC1CCC(n2c3cnccc3c3cnc(Nc4ccc5c(n4)CCN(C(=O)CO)C5)nc32)CC1` (centres undefined), the “activity change, negative = thiol reactive” value was -4.67%.
For the compound `COc1cc2ncnc(Nc3ccc(Oc4ccccc4)cc3)c2cc1OC`, the “activity change, negative = thiol reactive” value was 38.1%.
